Experimental data: PubChem BioAssay (NCATS)
Results filed as inconclusive are left out. A call without a number means that no potency is given here. Activity calls are given as the source filed them. Calls follow the shape of the dose curve; as a rule, active = well fitted inhibition curve with a large enough effect; inconclusive = small, poorly fitted or top-dose-only effect; inactive = flat fitted curve, though single readings scatter.

How the values were obtained:
[1] = qHTS profiling for inhibitors of Plasmodium falciparum proliferation (AID 504749); also: nearly all actives have a fitted effect of over 60% in size; also: potency is read from the fitted curve at half-maximal effect; settings: P. falciparum in erythrocytes, SYBR Green DNA, 72 h
Procedure, shortened: (§1)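 Quantitative HTS: compounds pinned into medium, infected erythrocytes added (0.3% parasitemia, 2.5% hematocrit), 72 h culture at 37 C under 5% CO2. Saponin/Triton lysis with SYBR Green I, overnight RT, then fluorescence read.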

[2] = qHTS for identification of novel therapeutic agents for treatment of microphthalmiaassociated transcription factor (MiT) renal cell carcinoma (RCC) (AID 1963991); settings: CellTiter-Glo, 48 h, stronger effect = lower value
Procedure, shortened: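 Three TFE3-fusion RCC cell lines (UOK109, UOK124, UOK145), 500 cells/well, were exposed to the 1912-compound MIPE 4.0 library for 48 hours at 37 C. Viability was read by CellTiter-Glo luminescence, normalised to DMSO (100%) and empty wells (0%), with 11-concentration curve fits.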

[3] = test system: 3D7; experiment: qHTS profiling for inhibitors of Plasmodium falciparum proliferation (AID 504749); also: nearly all actives have a fitted effect of over 60% in size; also: potency is read from the fitted curve at half-maximal effect; settings: P. falciparum in erythrocytes, SYBR Green DNA, 72 h; series mostly up to 28.7 µM
Procedure, shortened: as §1

[4] = test system: 7G8; experiment: as above; settings: P. falciparum in erythrocytes, SYBR Green DNA, 72 h; series mostly up to 28.7 µM
Procedure, shortened: as §1

[5] = test system: AA1029; experiment: as above; settings: P. falciparum in erythrocytes, SYBR Green DNA, 72 h; series mostly up to 28.7 µM
Procedure, shortened: as §1

[6] = test system: AS120; experiment: as above; settings: P. falciparum in erythrocytes, SYBR Green DNA, 72 h; series mostly up to 28.7 µM
Procedure, shortened: as §1

[7] = test system: ATS189; experiment: as above; settings: P. falciparum in erythrocytes, SYBR Green DNA, 72 h; series mostly up to 28.7 µM
Procedure, shortened: as §1

[8] = test system: ATS95; experiment: as above; settings: P. falciparum in erythrocytes, SYBR Green DNA, 72 h; series mostly up to 28.7 µM
Procedure, shortened: as §1

[9] = test system: C2A; experiment: as above; settings: P. falciparum in erythrocytes, SYBR Green DNA, 72 h; series mostly up to 28.7 µM
Procedure, shortened: as §1

[10] = test system: CP185; experiment: as above; settings: P. falciparum in erythrocytes, SYBR Green DNA, 72 h; series mostly up to 28.7 µM
Procedure, shortened: as §1

[11] = at 12.8 µM (top of the series), parasite line A
[12] = at 12.8 µM (top of the series), parasite line B
[13] = TFE3-RCC UOK109 viability, measured here: UOK109 Z-AUC
[14] = TFE3-RCC viability, measured here: UOK124 Z-AUC
[15] = TFE3-RCC viability, measured here: UOK145 Z-AUC
[16] = at 28.7 µM (top of the series), parasite line A
[17] = at 28.7 µM (top of the series), parasite line B

Row | Structure (SMILES) | activity, negative = inhibition [1, 11] | activity, negative = inhibition [1, 12] | Potency ([1]; parasite line A) | Potency ([1]; parasite line B) | z-score [2, 13] | z-score [2, 14] | z-score [2, 15] | activity, negative = inhibition [1, 16] | activity, negative = inhibition [1, 17] | Potency [3] | Potency [4] | Potency [5] | Potency [6] | Potency [7] | Potency [8] | Potency [9] | Potency [10]
1 | CCn1cc(C(=O)O)c(=O)c2cc(F)c(N3CCNCC3)cc21 | -24.5% (inactive) | -18% (inactive) |  |  |  |  |  |  |  |  |  |  |  |  |  |  | 
2 | CN(C)c1ccc(C(=C2C=CC(=[N+](C)C)C=C2)c2ccc(N(C)C)cc2)cc1 |  |  | 0.224 µM (active) | 0.282 µM (active) |  |  |  |  |  |  |  |  |  |  |  |  | 
3 | CNS(=O)(=O)Cc1ccc2[nH]cc(CCN(C)C)c2c1 |  |  |  |  | 0.748 | 0.938 | 0.747 | -10.9% (inactive) | -3.89% (inactive) | inactive | inactive | inactive | inactive | inactive | inactive | inactive | inactive
4 | O=S(=O)(O)CCS |  |  |  |  | -0.566 | 1.05 | -0.757 | 8.7% (inactive) | 5.78% (inactive) | inactive | inactive | inactive | inactive | inactive | inactive | inactive | inactive
5 | Cc1cccc(Nc2ccncc2S(=O)(=O)NC(=O)NC(C)C)c1 | -0.953% (inactive) | 11.1% (inactive) |  |  | 0.581 | 0.17 | 0.58 |  |  | inactive | inactive | inactive | inactive | inactive | inactive | inactive | inactive
6 | O=NN(CCCl)C(=O)NC1CCCCC1 |  |  |  |  | 0.385 | 1.51 | 1.28 | 5.42% (inactive) | 5.97% (inactive) | inactive | inactive | inactive | inactive | inactive | inactive | inactive | inactive
7 | CN(CCOc1ccc(CC2SC(=O)NC2=O)cc1)c1ccccn1 (stereo not drawn) |  |  |  |  | 1.36 | 0.588 | 0.764 | -1.7% (inactive) | -10% (inactive) | inactive | inactive | inactive | inactive | inactive | inactive | inactive | inactive
8 | COc1nc(N)nc2c1ncn2[C@@H]1O[C@H](CO)[C@@H](O)[C@@H]1O |  |  |  |  | 0.831 | 1.01 | 0.757 | -5.23% (inactive) | -4.98% (inactive) | inactive |  | inactive | inactive | inactive | inactive | inactive | inactive
9 | CC[C@H](NC(C)C)[C@H](O)c1ccc(O)c2[nH]c(=O)ccc12 |  |  |  |  | 0.709 | 0.735 | 1.42 | 3.5% (inactive) | 5.44% (inactive) | inactive | inactive | inactive | inactive | inactive | inactive | inactive | inactive
10 | COc1c(N2CCNC(C)C2)c(F)cc2c(=O)c(C(=O)O)cn(C3CC3)c12 (stereo not drawn) |  |  |  |  | 0.46 | 0.931 | 0.897 | -14.8% (inactive) | -1.5% (inactive) | inactive |  |  | inactive | inactive | inactive | inactive | inactive
11 | O=C(O)c1cc(=O)[nH]c(=O)[nH]1 |  |  |  |  | 1.07 | 0.79 | 1.38 | 24.2% (inactive) | 6.15% (inactive) | inactive |  | inactive | inactive | inactive | inactive | inactive | inactive
12 | C[C@@H](NCCCc1cccc(C(F)(F)F)c1)c1cccc2ccccc12 |  |  |  | 5.62 µM (active) | 1.16 | 0.808 | 0.348 |  |  | 11.2 µM (active) | 1.12 µM (active) | 6.31 µM (active) | 3.98 µM (active) | 7.08 µM (active) | 7.08 µM (active) | 8.91 µM (active) | 11.2 µM (active)
13 | Nc1ccc(S(=O)(=O)Nc2ccccn2)cc1 | -13.7% (inactive) | -1.88% (inactive) |  |  | 1.57 | 0.543 | 0.723 |  |  | inactive | inactive | inactive | inactive | inactive |  | inactive | inactive
14 | CN(Cc1cc(Br)cc(Br)c1N)C1CCCCC1 |  |  |  |  | 1.13 | 0.389 | 1.53 | -5.78% (inactive) | -15.1% (inactive) |  |  | inactive | inactive | inactive |  | inactive | inactive
15 | Nc1[nH]c(=O)ncc1F | 6.35% (inactive) | 1.39% (inactive) |  |  | 0.532 | 0.978 | 0.221 |  |  | inactive | inactive | inactive | inactive | inactive | inactive |  | inactive
16 | Nc1nc(N)nc(-c2cc(Cl)ccc2Cl)n1 |  |  |  |  | 0.0738 | 0.434 | 0.276 | -9.21% (inactive) | -1.76% (inactive) | inactive | inactive | inactive | inactive | inactive | inactive | inactive | inactive
17 | NC(=O)c1cccnc1 |  |  |  |  | 0.739 | 0.417 | -0.282 | 9.61% (inactive) | 2.45% (inactive) | inactive | inactive | inactive | inactive | inactive | inactive | inactive | inactive
18 | CCOC(=O)c1ccc(C#Cc2ccc3c(c2)C(C)(C)CCS3)nc1 |  |  |  |  | 0.0377 | 0.696 | 0.0993 |  | -14.4% (inactive) | inactive | 12.6 µM (active) | inactive | inactive |  | inactive |  | 
